# Screening data as filed in PubChem.
# Compounds with a hit are over-represented: about 2.9% of the library has one in this group of screens.
# ABHD5-PLIN5 inh – ABHD5-PLIN5 interaction inhibitors, primary screen, cell lysate, split luciferase complementation, luminescence | inhibition, % at 4 µM | Split G. princeps luciferase complementation, 4 h | AID 602281, 2012 | hit rate 0.78% among 360,000;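 active means inhibition above the mean inhibition across every tested compound plus 3 SD, cut at about 22% in these data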;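 further: 0% = DMSO only wells and the 100% control is not disclosed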
# HGIII-sPLA2 inh – human group III sPLA2 inhibitors, primary screen, biochemical, QFRET, BODIPY PC-A2 liposome substrate; AID 743126, 2013; Group 3 secretory phospholipase A2 (Homo sapiens), Q9NZ20; inhibition, % at 12.2 µM; hit rate 0.56% among 370,000; QFRET BODIPY PC-A2 liposome hydrolysis, fluorescence;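 active means inhibition above mean plus 3 SD of compounds lying within the high and low control bounds, cut at about 19% in these data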;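 further: 0% = median of test compound wells and 100% = no enzyme DMSO wells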
# H9c2 protect – cardioprotection against H2O2-induced cell death, primary screen, uHTS, H9c2 cells, ATPLite luminescence; hit rate 0.63% among 360,000; H9c2 cardiomyocytes, H2O2 injury protection, 2 h; protection from H2O2 cell death, % at 20 µM;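 active means compounds giving at least 50% protection of heart cells from peroxide-induced death in the single-dose screen, raw or plate-pattern-corrected value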;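 further: 0% = DMSO wells with peroxide and 100% = DMSO wells without peroxide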
# DAGLB inhibitor – DAGLB lipase inhibitors, primary screen, biochemical, fluorescence, HTS; HEK293T DAGLB membrane lysate, EnzChek fluorogenic substrate; inhibition, % at 5.17 µM; hit rate 0.059% among 340,000; in the data active means inhibition above about 34%;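 further: 0% = enzyme with vehicle and 100% = wells lacking enzyme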
# Myeloid diff MLP – induction of myeloid progenitor differentiation, primary screen, cell-based, flow cytometry, MLPCN library; ER-HoxA9 myeloid progenitors, lysozyme-GFP differentiation; calls only at 10 µM; hit rate 1% among 360,000; AID 624256, 2012;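 active means normalized GFP-positive differentiation at or above the plate's own cutoff, the solvent-only control mean plus 3 SD; inconclusive means no clear call, values can overlap the other calls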;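 further: cells exposed to compound for four days before flow analysis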
# Rtt109 HAT inh – inhibitors of C. albicans Rtt109/Vps75 HAT, primary screen, biochemical, ThioGlo CoA-SH fluorescence, plate reader; hit rate 0.16% among 330,000; Histone acetyltransferase RTT109 (Candida albicans (strain SC5314 / ATCC MYA-2876)), …; AID 540336, 2011; inhibition, % at 34.9 µM; purified Rtt109/Vps75, 4 h;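 active means inhibition of at least 50% in every replicate; inconclusive means best replicate reaches 50% inhibition but some replicates fall short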
# ABHD5 PLIN5 conf – ABHD5-PLIN5 interaction inhibitors, confirmation, biochemical, luminescence | shares compounds with ABHD5-PLIN5 inh | inhibition, % at 4 µM | hit rate 67% among 2,200; in the data active means inhibition above about 23%;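 further: 0% = DMSO vehicle wells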
# HNF4 split-luc – HNF4 dimerization inhibitors, counter-screen for ABHD5-PLIN5 interaction inhibitor project, biochemical, split-luciferase complementation, luminescence | shares compounds with ABHD5-PLIN5 inh | hit rate 77% among 2,200 | AID 651674, 2012 | inhibition, % at 4 µM;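 active means mean inhibition across replicate wells exceeding the computed hit threshold, cut at about 13% in these data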;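 further: light from luciferase halves that rejoin when HNF4 fusion proteins dimerize; 0% = DMSO only wells and the 100% control is not given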
# * hit, by the source's call; i = inactive; ? = inconclusive; . = no result given.
SMILES,ABHD5-PLIN5 inh,HGIII-sPLA2 inh,H9c2 protect,DAGLB inhibitor,Myeloid diff MLP,Rtt109 HAT inh,ABHD5 PLIN5 conf,HNF4 split-luc
O=C(Oc1ccccc1)c1cccc(N2C(=O)CCC2=O)c1,-3.9,-3.2,6.4,1.4,i,-2.3,.,.
O=C(O)CN1C(=O)C=CC1=O,66.5*,2.0,2.1,-3.1,i,.,47.1*,104.0*
O=C(Nc1nccs1)c1ccc(-c2ccc(Cl)cc2)o1,-3.0,-5.8,-15.9,-3.1,i,-0.6,.,.
O=C(Nc1cc([N+](=O)[O-])ccc1O)c1cccc(C(=O)Nc2cc([N+](=O)[O-])ccc2O)c1,3.7,-5.5,-1.3,4.0,i,-3.4,.,.
CC1=C(C)/C(=N\OS(=O)(=O)c2ccc(C)cc2)C=CC1=O,60.7*,5.1,-22.6,-1.0,?,108.6*,66.7*,96.4*
Nc1ccccc1SC(CC(=O)c1ccccc1)c1ccccc1 (stereo unspecified),67.7*,.,-3.1,-11.3,i,.,-0.2,78.7*
O=C(O)c1cccc(S(=O)(=O)Nc2ccc3oc(=O)sc3c2)c1,62.9*,-13.1,7.2,-0.6,i,21.8,-39.9,41.7*
COc1ccc(/C=N/Nc2ncc(Br)cn2)c(OC)c1,1.9,4.2,-6.1,-1.1,i,3.2,.,.
CC(=O)c1cccc(NC(=O)C(C)OC(=O)CCN=C2NS(=O)(=O)c3ccccc32)c1 (stereo unspecified),-3.9,3.0,-0.8,0.3,i,-1.0,.,.
S=c1[nH]nc(Cc2cccs2)n1-c1ccccc1,-6.8,9.0,6.3,0.6,i,-3.6,.,.
Cc1ccc(CSC2=NCCN2S(=O)(=O)c2ccc(F)cc2)cc1,3.3,-8.2,-5.3,-8.6,i,14.7,.,.
O=C(C=Cc1cccc(Cl)c1)c1ccccc1,51.3*,-3.5,-14.8,0.1,i,0.9,97.5*,93.9*
O=C(c1ccc2nc[nH]c2c1)N1CCN(c2cccc(C(F)(F)F)c2)CC1,4.4,-20.7,4.1,-1.4,i,1.0,.,.
CC(C)(C)NC(=O)C(c1ccc(C#N)cc1)n1c(=O)c(-c2ccco2)nc2ccccc21 (stereo unspecified),75.4*,-4.9,.,.,i,.,77.4*,26.2*
CC(C)(C)c1ccc(C(=O)CC(Sc2ccc(Cl)cc2)C(=O)O)cc1 (stereo unspecified),85.5*,-4.6,-7.8,10.1,i,126.0*,54.4*,97.5*
CC[C@H](C)C(C(=O)N1CCN(C(=O)OC(C)(C)C)CC1)n1cc(C(CO)NC(=O)OC(C)(C)C)nn1 (stereo partly specified),-6.8,-1.2,16.0,3.5,i,-2.6,.,.
CC[C@@H](C)[C@@H]1CN([C@@H](CN2CCC[C@H]2CN2C(N)=NC[C@@H]2Cc2ccccc2)C(C)C)C(=N)N1CCCC1CCCC1,27.6*,.,8.4,3.6,i,2.3,10.2,5.4
C/C(Cc1ccccc1)=N\NC(=O)CNC(=O)c1ccccc1,-0.4,0.6,1.8,0.1,i,-2.4,.,.
N#C/C(=C\c1ccc(N2CCOCC2)o1)C(=O)NCCc1ccccc1,24.8*,-8.7,21.0,-12.0,.,-8.0,18.5,31.9*
Cc1ccc(N=C2C(=O)Nc3ccccc32)cc1,-5.3,0.4,6.0,-0.2,i,3.2,.,.
NC(=Nc1ccccc1)N(c1ccccc1)c1ccccc1,0.7,8.9,0.6,-1.3,i,-11.4,.,.
CCOC(=O)N1CCN(C(=O)CSc2ncnc3sccc23)CC1,-4.1,5.2,5.9,-1.8,i,4.5,.,.
CCCCOC(=O)/C=C\C(=O)NC(N)=O,51.0*,-7.3,-12.1,0.1,i,2.8,70.9*,57.5*
Cc1cc(C(=O)COC(=O)C2=NN(c3ccccc3)C(=O)CC2)c(C)n1CC(F)(F)F,7.2,-13.0,-10.2,3.2,i,1.3,.,.
